In PubChem BioAssay (NCI):
Compounds without any hit were thinned out: in the full panel of roughly 83,000, 20% have a hit.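 Assay: single dose, 48 h. Readout: percent growth (0 = no net growth; negative = cell death). Active: <10.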 Activity calls are given as the source filed them.

What follows are compounds tested on OVCAR-8 ovarian (assay: NCI-60 one-dose screen, 48 h (100 = growth as untreated, 0 = no growth, -100 = all killed)). Conditions: 10 µM unless noted.
In the case of `CC(C)CC1NC(C)(C)CO1` (stereo not given), the growth was 105% (inactive).
`C=C[C@@H]1C[C@H](O)Cc2cc(F)ccc2N1` was tested, and the growth was 102% (inactive).
With `CCCCCc1cc[n+](CC(=O)c2ccc([N+](=O)[O-])cc2)cc1` the growth was 77% (inactive).
For `COc1ccc(S(=O)(=O)Nc2cc(/C=C\c3cc(OC)c(OC)c(OC)c3)cc(OC)c2OC)cc1`, the growth was 7.61% (active).
`O=C(CSC1CCc2ccccc21)N/N=C/c1ccccc1O` (stereo not given) was tested, and the growth was 57.3% (inactive).
`CC(C)(C)n1cc(-c2ccnc(NCCCNS(=O)(=O)c3ccc(Br)cc3)c2)c(-c2cccc(O)c2)n1` was tested, and the growth was 41.1% (inactive).
For `CCOC(=O)/C(C#N)=C1/C(=O)Nc2ccccc21`, the growth was 108% (inactive).
With `COC(=O)c1cc(=O)nc(N/N=C/c2ccco2)s1` the growth was 107% (inactive).
In the case of `COc1ccc(-c2nc(/C=C3/C(=O)Nc4ccc(F)cc43)c3ccccn23)cc1`, the growth was 98.5% (inactive).
With `CCCCN(CCCC)C(=O)CC` the growth was 112% (inactive).
For `Brc1cccc(-c2cc(-c3ccc4nccnc4c3)[nH]n2)c1`, the growth was 29.3% [25 µM] (inactive).
With `COc1ccc(C(=O)N2NC(=O)/C(=C/c3cn(-c4ccccc4)nc3-c3ccccc3)N=C2c2ccccc2)cc1` the growth was 105% (inactive).
With `N[C@H]1CN(C(=O)c2cc3cc(Br)c(F)c(F)c3[nH]2)C[C@@H]1O` the growth was 100% (inactive).
For `N#Cc1c(-c2ccccc2)nc(SCC(=O)N2CCN(c3ccccc3)CC2)[nH]c1=O`, the growth was 97.9% (inactive).
For `COc1cc(/C=C/C(=O)c2ccc(Nc3ncnc4cc(OC)c(OC)cc34)cc2)cc(OC)c1`, the growth was 95.3% (inactive).
